# Results published in ChEMBL document CHEMBL1961873, “Compounds: GSK PKIS; Assays: Nanosyn kinase panel” (2012).
# What was measured:
# [1] = biological target: Sphingosine kinase 1 (Homo sapiens) (UniProt Q9NYA1); conditions: at 1 µM;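 further: mean SPHK1 inhibition value reported from the GSK PKIS kinase panel screen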
# [2] = biological target: T1, Sphingosine kinase 2 (Homo sapiens) (UniProt Q9NRA0); conditions: at 0.1 µM
# T1 sequence (whole entry): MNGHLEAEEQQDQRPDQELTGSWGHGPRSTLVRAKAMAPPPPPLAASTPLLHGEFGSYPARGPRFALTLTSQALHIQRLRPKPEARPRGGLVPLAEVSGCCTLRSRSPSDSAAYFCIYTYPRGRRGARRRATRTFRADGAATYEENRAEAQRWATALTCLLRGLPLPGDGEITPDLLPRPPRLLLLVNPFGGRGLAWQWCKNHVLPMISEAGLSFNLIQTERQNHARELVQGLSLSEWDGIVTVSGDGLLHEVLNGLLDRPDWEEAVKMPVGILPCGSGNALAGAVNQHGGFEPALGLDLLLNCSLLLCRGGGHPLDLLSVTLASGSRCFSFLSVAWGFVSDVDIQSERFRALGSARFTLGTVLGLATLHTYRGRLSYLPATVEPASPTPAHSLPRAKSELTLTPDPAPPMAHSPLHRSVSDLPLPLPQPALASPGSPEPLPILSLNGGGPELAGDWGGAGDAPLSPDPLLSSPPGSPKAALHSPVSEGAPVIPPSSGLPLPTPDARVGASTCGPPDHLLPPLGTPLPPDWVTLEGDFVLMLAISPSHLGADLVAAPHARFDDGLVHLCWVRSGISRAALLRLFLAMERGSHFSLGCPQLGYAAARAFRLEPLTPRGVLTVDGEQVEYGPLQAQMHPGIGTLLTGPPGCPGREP
# [3] = biological target: T1, Sphingosine kinase 2 (Homo sapiens); conditions: at 1 µM
# [4] = biological target: Casein kinase II subunit alpha (Homo sapiens) (UniProt P68400); conditions: at 0.1 µM
# Casein kinase II subunit alpha (Homo sapiens), sequence (P68400 whole entry, looked up): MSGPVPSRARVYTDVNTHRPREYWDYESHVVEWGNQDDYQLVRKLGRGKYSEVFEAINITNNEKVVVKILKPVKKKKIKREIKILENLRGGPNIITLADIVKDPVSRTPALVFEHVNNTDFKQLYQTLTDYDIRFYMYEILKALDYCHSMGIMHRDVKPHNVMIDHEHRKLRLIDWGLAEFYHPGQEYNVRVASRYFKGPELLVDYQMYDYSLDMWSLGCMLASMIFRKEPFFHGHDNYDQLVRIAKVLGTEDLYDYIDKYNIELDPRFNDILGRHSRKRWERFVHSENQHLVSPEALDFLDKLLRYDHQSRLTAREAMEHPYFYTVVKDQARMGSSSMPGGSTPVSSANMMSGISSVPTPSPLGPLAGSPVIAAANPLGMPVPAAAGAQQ
# [5] = biological target: Casein kinase II subunit alpha (Homo sapiens) (UniProt P68400); conditions: at 1 µM
# [6] = biological target: T2, Inhibitor of nuclear factor kappa-B kinase subunit alpha (Homo sapiens) (UniProt O15111); conditions: at 0.1 µM
# T2 sequence (whole entry): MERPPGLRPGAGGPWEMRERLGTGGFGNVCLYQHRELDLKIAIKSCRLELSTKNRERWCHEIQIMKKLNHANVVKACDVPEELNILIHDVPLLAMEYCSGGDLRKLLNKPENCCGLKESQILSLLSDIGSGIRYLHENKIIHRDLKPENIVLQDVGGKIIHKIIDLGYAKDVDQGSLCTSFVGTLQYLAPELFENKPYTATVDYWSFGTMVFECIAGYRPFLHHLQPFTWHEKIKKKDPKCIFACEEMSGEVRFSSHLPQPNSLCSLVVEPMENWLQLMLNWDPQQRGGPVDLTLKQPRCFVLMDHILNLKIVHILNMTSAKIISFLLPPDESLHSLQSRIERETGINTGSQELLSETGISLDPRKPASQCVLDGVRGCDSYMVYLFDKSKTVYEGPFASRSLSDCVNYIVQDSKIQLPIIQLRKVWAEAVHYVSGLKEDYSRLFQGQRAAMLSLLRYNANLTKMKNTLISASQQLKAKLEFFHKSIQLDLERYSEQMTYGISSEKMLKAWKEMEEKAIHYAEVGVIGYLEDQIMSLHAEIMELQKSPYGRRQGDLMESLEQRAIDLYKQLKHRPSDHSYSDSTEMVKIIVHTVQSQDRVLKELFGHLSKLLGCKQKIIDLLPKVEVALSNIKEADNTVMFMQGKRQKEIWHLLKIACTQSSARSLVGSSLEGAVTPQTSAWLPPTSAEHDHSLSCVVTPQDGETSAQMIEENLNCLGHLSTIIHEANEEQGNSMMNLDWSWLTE
# [7] = biological target: T2, Inhibitor of nuclear factor kappa-B kinase subunit alpha (Homo sapiens); conditions: at 1 µM
# [8] = biological target: T3, Inhibitor of nuclear factor kappa-B kinase subunit beta (Homo sapiens) (UniProt O14920); conditions: at 0.1 µM
# T3 sequence (whole entry): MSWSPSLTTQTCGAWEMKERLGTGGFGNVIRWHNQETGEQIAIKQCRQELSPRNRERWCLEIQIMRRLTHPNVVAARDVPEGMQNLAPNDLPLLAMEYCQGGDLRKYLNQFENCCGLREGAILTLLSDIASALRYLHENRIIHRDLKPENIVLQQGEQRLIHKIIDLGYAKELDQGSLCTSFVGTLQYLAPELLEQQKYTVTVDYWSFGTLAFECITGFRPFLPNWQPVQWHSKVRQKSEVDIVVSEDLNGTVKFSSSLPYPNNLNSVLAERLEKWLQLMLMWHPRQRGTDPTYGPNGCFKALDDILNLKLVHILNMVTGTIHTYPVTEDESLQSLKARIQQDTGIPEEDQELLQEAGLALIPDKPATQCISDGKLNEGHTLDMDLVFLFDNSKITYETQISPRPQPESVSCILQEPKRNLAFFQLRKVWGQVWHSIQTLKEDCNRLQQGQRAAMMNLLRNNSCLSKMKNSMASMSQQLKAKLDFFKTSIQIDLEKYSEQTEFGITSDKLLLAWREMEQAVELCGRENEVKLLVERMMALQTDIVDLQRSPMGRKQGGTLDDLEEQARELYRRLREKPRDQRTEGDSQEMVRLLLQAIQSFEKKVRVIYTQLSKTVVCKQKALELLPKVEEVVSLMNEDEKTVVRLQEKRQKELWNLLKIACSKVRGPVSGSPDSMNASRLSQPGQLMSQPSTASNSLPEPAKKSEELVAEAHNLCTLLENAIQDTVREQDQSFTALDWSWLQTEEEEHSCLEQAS
# [9] = biological target: T3, Inhibitor of nuclear factor kappa-B kinase subunit beta (Homo sapiens); conditions: at 1 µM
# [10] = biological target: T4, Inhibitor of nuclear factor kappa-B kinase subunit epsilon (Homo sapiens) (UniProt Q14164); conditions: at 0.1 µM;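 further: mean inhibition of IKKε reported, from the GSK PKIS dataset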
# T4 sequence (whole entry): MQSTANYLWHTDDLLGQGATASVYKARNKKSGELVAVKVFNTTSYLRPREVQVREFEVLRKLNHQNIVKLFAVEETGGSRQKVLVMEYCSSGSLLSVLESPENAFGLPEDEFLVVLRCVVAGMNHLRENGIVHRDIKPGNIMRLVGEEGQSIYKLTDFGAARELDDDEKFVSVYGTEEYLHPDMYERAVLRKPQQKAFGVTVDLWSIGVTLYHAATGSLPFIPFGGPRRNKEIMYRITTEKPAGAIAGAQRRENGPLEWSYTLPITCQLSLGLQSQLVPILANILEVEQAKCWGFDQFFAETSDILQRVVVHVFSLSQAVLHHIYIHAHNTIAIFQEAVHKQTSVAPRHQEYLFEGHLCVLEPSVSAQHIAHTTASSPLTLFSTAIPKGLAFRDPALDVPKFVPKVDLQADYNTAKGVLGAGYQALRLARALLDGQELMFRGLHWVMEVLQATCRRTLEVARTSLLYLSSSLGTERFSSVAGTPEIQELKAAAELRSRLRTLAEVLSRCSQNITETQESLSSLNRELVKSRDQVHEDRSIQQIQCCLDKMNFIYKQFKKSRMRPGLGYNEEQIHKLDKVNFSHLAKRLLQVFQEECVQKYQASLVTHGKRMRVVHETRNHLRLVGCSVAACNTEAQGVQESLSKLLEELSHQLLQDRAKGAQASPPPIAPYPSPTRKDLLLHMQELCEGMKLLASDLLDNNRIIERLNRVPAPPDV
# Sphingosine kinase 1 (Homo sapiens), sequence (Q9NYA1 whole entry): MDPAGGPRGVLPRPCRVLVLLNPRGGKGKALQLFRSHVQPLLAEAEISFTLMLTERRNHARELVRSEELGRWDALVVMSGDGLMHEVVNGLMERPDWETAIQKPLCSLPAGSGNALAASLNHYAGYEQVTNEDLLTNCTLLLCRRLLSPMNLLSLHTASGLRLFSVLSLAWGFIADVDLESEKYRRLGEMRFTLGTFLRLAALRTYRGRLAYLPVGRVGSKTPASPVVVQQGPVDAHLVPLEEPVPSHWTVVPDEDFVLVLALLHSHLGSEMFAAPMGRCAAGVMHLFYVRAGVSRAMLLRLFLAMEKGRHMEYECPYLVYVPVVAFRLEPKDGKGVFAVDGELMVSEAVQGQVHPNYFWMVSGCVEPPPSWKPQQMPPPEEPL
Compound,inhibition [1],inhibition [2],inhibition [3],inhibition [4],inhibition [5],inhibition [6],inhibition [7],inhibition [8],inhibition [9],inhibition [10]
CCS(=O)(=O)c1ccc(OC)c(Nc2ncc(-c3cccc(F)c3)o2)c1,0.12%,-0.46%,0%,15.4%,46.8%,9.53%,11%,6.88%,9.91%,10.8%
CC1=C(C(=O)Nc2ccc3[nH]nc(C)c3c2)C(c2ccc(C(F)(F)F)cc2)CC(=O)N1 (stereo not given),-1.2%,-0.06%,-2.04%,1.79%,2.97%,3.27%,-5.37%,2.18%,0.69%,0.85%
CCn1c(-c2nonc2N)nc2cncc(C(=O)NCCNC)c21,-1.79%,-0.3%,8.93%,4.41%,2.99%,8.82%,14.1%,6.55%,7.92%,7.73%
CN1CCC(n2cnc(-c3ccc(F)cc3)c2-c2ccnc(NCCO)n2)CC1,-1.28%,0.37%,-1.92%,4.78%,13.2%,2.6%,6.82%,5.84%,6.36%,7.53%
COc1ccccc1-c1cc(/C=C2\C(=O)Nc3ncc(Br)cc32)cc(Br)c1O,-2.44%,2.31%,0.1%,1.59%,3.83%,0.19%,0.71%,5.58%,-0.48%,10.9%
